PubChem BioAssay AID1159580 (chemical genetic matrix, 2015)
Hit rate of the full screen: of about 5,500 compounds, about 2,000 (36%) were called active. Inconclusive results (about 18%) are left out. No stated cut-off is given here; in the data, active means normalized growth mostly below about 0.91 (no sharp cut-off); inconclusive means no clear call, values can overlap the other calls; inactive means mostly above about 0.92. Some of the results follow.

Assay: chemical genetic growth profiling, strain panel (AID 1159580);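 further: tested at 20 µM; growth read once vehicle control cultures reached saturation at 30 °C; 1 = growth at the plate median or of vehicle wells; lower values mean less growth of the strain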
Conditions: S. cerevisiae deletion strains, growth OD

Measured: normalized growth

CCN(CC)CCOCCOC(=O)C1(c2ccccc2)CCCC1
inactive: locus YAL013W, strain DEP1, hits give low values 0.986 | locus YAL021C, strain ccr4, hits give low values 0.986 | locus YAL026C, strain drs2, hits give low values 0.995 | locus YAL030W, strain snc1, hits give low values 0.992 | locus YAL040C, strain CLN3, hits give low values 0.988 | locus YBL061C, strain skt5, hits give low values 0.996 | locus YBR009C, strain hhf1, hits give low values 0.997 | locus YBR023C, strain chs3, hits give low values 0.987 | locus YBR171W, strain sec66, hits give low values 0.987 | locus YBR231C, strain swc5, hits give low values 0.982 | locus YBR279W, strain paf1, hits give low values 0.995 | locus YCL011C, strain gbp2, hits give low values 0.99 | locus YCL016C, strain dcc1, hits give low values 0.998 | locus YCL061C, strain MRC1 (second series), hits give low values 0.994 | locus YCL061C, strain MRC1, hits give low values 0.989 | locus YCL069W, strain vba3, hits give low values 0.994 | locus YCR088W, strain abp1, hits give low values 0.981 | locus YDL005C, strain med2, hits give low values 0.988 | locus YDL040C, strain nat1, hits give low values 0.998 | locus YDR001C, strain nth1, hits give low values 0.999 | locus YDR069C, strain doa4, hits give low values 0.984 | locus YDR137W, strain rgp1, hits give low values 0.981 | locus YDR150W, strain NUM1, hits give low values 0.995 | locus YDR159W, strain sac3, hits give low values 0.99 | locus YDR195W, strain ref2 0.966 | locus YDR297W, strain sur2, hits give low values 0.989 | locus YDR334W, strain swr1, hits give low values 0.995 | locus YDR335W, strain msn5, hits give low values 0.996 | locus YDR392W, strain spt3, hits give low values 1.01 | locus YEL003W, strain gim4, hits give low values 0.999 | locus YEL037C, strain rad23, hits give low values 0.999 | locus YEL061C, strain CIN8 (second series), hits give low values 0.999 | locus YER002W, strain NOP16, hits give low values 1 | locus YER015W, strain faa2, hits give low values 0.992 | locus YER016W, strain bim1, hits give low values 0.995 | locus YER111C, strain swi4, hits give low values 0.985 | locus YER155C, strain BEM2 (second series), hits give low values 0.992 | locus YFR010W, strain ubp6, hits give low values 1 | locus YGL167C, strain pmr1, hits give low values 0.991 | locus YGL173C, strain kem1, hits give low values 0.999 | locus YGL227W, strain vid30, hits give low values 0.981 | locus YGL240W, strain doc1, hits give low values 0.998 | locus YGL253W, strain hxk2, hits give low values 0.989 | locus YGR078C, strain PAC10, hits give low values 0.972 | locus YGR229C, strain SMI1, hits give low values 0.979 | locus YHR013C, strain ard1, hits give low values 0.969 | locus YHR027C, strain rpn1, hits give low values 0.996 | locus YHR030C, strain SLT2, hits give low values 0.967 | locus YHR079C, strain IRE1, hits give low values 0.975 | locus YHR142W, strain chs7, hits give low values 0.99 | locus YJL092W, strain hpr5, hits give low values 0.997 | locus YJL095W, strain BCK1 (second series), hits give low values 0.992 | locus YJL095W, strain BCK1, hits give low values 0.966 | locus YJL115W, strain asf1, hits give low values 0.996 | locus YJL129C, strain trk1, hits give low values 0.994 | locus YJL154C, strain vps35, hits give low values 0.998 | locus YJL164C, strain tpk1, hits give low values 0.977 | locus YJL166W, strain qcr8, hits give low values 0.997 | locus YJL187C, strain SWE1, hits give low values 0.996 | locus YJR066W, strain TOR1, hits give low values 0.917 | locus YJR075W, strain HOC1, hits give low values 0.99 | locus YKL160W, strain elf1, hits give low values 1 | locus YKR026C, strain gcn3, hits give low values 0.98 | locus YKR091W, strain srl3, hits give low values 0.992 | locus YLL001W, strain dnm1, hits give low values 0.994 | locus YLL026W, hits give low values 0.99 | locus YLL041C, strain sdh2, hits give low values 1 | locus YLR027C, strain aat2, hits give low values 0.993 | locus YLR113W, strain HOG1, hits give low values 0.931 | locus YLR221C, strain rsa3, hits give low values 0.987 | locus YLR258W, strain gsy2, hits give low values 0.979 | locus YLR262C, strain YPT6 (second series), hits give low values 0.947 | locus YLR320W, strain mms22, hits give low values 0.99 | locus YLR342W, strain FKS1, hits give low values 0.987 | locus YLR357W, strain rsc2, hits give low values 0.975 | locus YLR370C, strain arc18, hits give low values 0.998 | locus YLR384C, strain iki3, hits give low values 0.992 | locus YML120C, strain ndi1, hits give low values 0.989 | locus YMR058W, strain fet3, hits give low values 0.999 | locus YMR125W, strain sto1, hits give low values 0.987 | locus YMR129W, hits give low values 0.997 | locus YMR205C, strain PFK2, hits give low values 0.986 | locus YMR231W, strain pep5, hits give low values 0.996 | locus YMR307W, strain GAS1, hits give low values 0.986 | locus YNL071W, strain lat1, hits give low values 1.02 | locus YNL175C, strain NOP13, hits give low values 1.02 | locus YNL183C, strain NPR1, hits give low values 0.915 | locus YNL197C, strain WHI3, hits give low values 0.994 | locus YNL209W, strain ssb2, hits give low values 0.998 | locus YNL224C, strain SQS1, hits give low values 1 | locus YNL248C, strain rpa49, hits give low values 1.01 | locus YNL322C, strain KRE1 (second series), hits give low values 0.99 | locus YNL322C, strain KRE1, hits give low values 1.01 | locus YNR049C, strain mso1, hits give low values 0.989 | locus YOR001W, strain rrp6, hits give low values 0.994 | locus YOR070C, strain gyp1, hits give low values 0.999 | locus YOR080W, strain dia2, hits give low values 0.989 | locus YOR083W, strain WHI5 (second series), hits give low values 0.996 | locus YOR083W, strain WHI5, hits give low values 1 | locus YOR106W, strain vam3, hits give low values 1.02 | locus YOR231W, strain MKK1, hits give low values 0.983 | locus YOR265W, strain rbl2, hits give low values 0.988 | locus YOR270C, strain vph1, hits give low values 0.999 | locus YOR290C, strain snf2, hits give low values 0.992 | locus YPL051W, strain arl3, hits give low values 0.989 | locus YPL055C, strain LGE1, hits give low values 0.996 | locus YPL078C, strain atp4, hits give low values 0.994 | locus YPL106C, strain sse1, hits give low values 0.995 | locus YPL240C, strain hsp82, hits give low values 0.995 | locus YPL241C, strain CIN2, hits give low values 0.995 | locus YPL256C, strain CLN2, hits give low values 0.959
